Measured values taken from PubChem BioAssay AID686978 (National Center for Advancing Translational Sciences (NCATS), 2013).
Where “and” joins values, the source holds several entries; their conditions need not be identical. Equal entries are not always repeated. The campaign covered roughly 420,000 compounds. About 64,000 (15%) were called active. Not shown: some 27% with an inconclusive outcome. Calls come from the whole dose curve; as a rule, active = well fitted inhibition curve with a large enough effect; inconclusive = small, poorly fitted or top-dose-only effect; inactive = flat fitted curve, though single readings scatter. Only a sample is shown. Entries that show only a call come without a potency.

Experiment: qHTS for Inhibitors of human tyrosyl-DNA phosphodiesterase 1 (TDP1): qHTS in cells in absence of CPT; note: nearly all actives have a fitted effect of over 55% in size
Conditions: DT40 Tdp1-/- hTDP1 cells, no CPT, ATP luminescence, 48 h; activity change, negative = growth inhibition: at 46.2 µM (top of the series)
Summary of the method: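 Stably hTDP1-transfected Tdp1-null chicken DT40 cells were treated with library compounds minus camptothecin and grown for at least 48 hr at 37 °C, after which cellular ATP was quantified by luminescence.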
Potency is the fitted concentration of half-maximal effect.

Row | SMILES | Potency
1 | Cc1cc([N+](=O)[O-])ccc1NC(=O)c1ccc(NC(=O)C(C)C)cc1 | 18.4 µM (active)
2 | O=C(CCC(=O)OCc1cccc(C(=O)Oc2ccccc2)c1)Nc1cccc2ccccc12 | inactive
3 | COC(=O)c1ccc(NC(=O)CSc2nc(N)c(NC(=O)c3ccc(Br)o3)c(=O)[nH]2)cc1 | inactive
4 | Cc1ccccc1Nc1scc(-c2ccc(Br)cc2)[n+]1-c1ccccc1C | 29.1 µM (active)
5 | C/C(=N\NC(=O)COc1ccc(C)cc1[N+](=O)[O-])c1ccc2c(c1)OCCO2 | inactive
6 | CC1CN(C(=O)CCC(=O)NC2CCN(Cc3ccccc3)CC2)c2ccccc2O1 (stereo unspecified) | inactive
7 | Cc1cccc(C(=O)OCC(=O)NC(C)C2CC3CCC2C3)c1O (stereo unspecified) | 16.4 µM (active)
8 | COc1cc(-c2c(-c3ccc4c(c3)OCO4)noc2C)ccc1F | 17.8 µM (active) and 16.4 µM (active)
9 | CN1CCN(S(=O)(=O)c2ccc(Nc3ccc(F)cc3)nc2)CC1 | inactive
10 | O=C(CSc1nc2c(cnn2-c2ccc(F)cc2)c(=O)[nH]1)N1CCCCCC1 | inactive
11 | O=C(NC(=S)N1CCN(Cc2ccccc2)CC1)c1ccccc1 | inactive
12 | C[C@@H]1CCCCO[C@H](CN(C)Cc2ccccc2)[C@@H](C)CN([C@H](C)CO)C(=O)c2cc(NS(=O)(=O)c3ccc(Cl)cc3)ccc2O1 | 16.4 µM (active)
13 | COc1ccc(CC(=O)Nc2c(C(N)=O)oc3ccccc23)cc1 | inactive
14 | CSc1ccc(C#N)cc1NC(=O)c1ccc(Cl)cc1 | inactive
15 | O=C(Nc1ccccc1F)c1ccccc1-c1ccccc1 | inactive
16 | CN(CC(=O)NCCc1ccc(S(N)(=O)=O)cc1)CC(=O)Nc1ccc(Cl)cc1 | inactive
17 | COc1ccc(OC)c(Nc2nc3ccccc3n3cnnc23)c1 | inactive
18 | COc1cc(C)nc(N2CCCC(C(=O)NCC(C)C)C2)n1 (stereo unspecified) | inactive

Row | SMILES | Potency
19 | Cc1ccccc1CNC(=O)CCCn1nc(C)c2sc3ccccc3c2c1=O | 20.6 µM (active)
20 | Cc1ccc2c(c1)N(CC(=O)NCCCN1CCCCC1)C(=O)c1cccnc1O2 | inactive
21 | O=C(CSCc1ccc([N+](=O)[O-])cc1)Nc1cccc(C(=O)Nc2ccccc2C(=O)O)c1 | inactive
22 | Cc1cccc(NC(=O)CSCC(=O)Nc2nnc(C3CC3)s2)c1 | inactive
23 | COC(=O)c1cc2n(n1)CCCNC2=O | inactive
24 | O=C(O)c1ccc(NS(=O)(=O)c2cccc3nsnc23)cc1 | inactive
25 | C/C(=N\Nc1nc(Nc2ccccc2)nc(N2CCOCC2)n1)c1cccs1 | 20.6 µM (active)
26 | CS(=O)(=O)N1CCCC(C(=O)N2CCOCC2)C1 (stereo unspecified) | inactive
27 | Nc1nc(COC(=O)CCC(=O)c2ccc(Cl)cc2)nc(Nc2ccccc2)n1 | inactive
28 | CC(C)(C)C1CCC(NC(=O)c2cnn3c2NC(=C2CC2)C=C3C(F)F)CC1 (stereo unspecified) | 7.94 µM (active)
29 | CC(Sc1nnc(COc2ccccc2)n1-c1ccccc1)C(=O)O (stereo unspecified) | inactive
30 | O=C(CCC(=O)c1ccccc1)NCc1cccc(C(F)(F)F)c1 | inactive
31 | CCC1SC(CC)C(=O)N(CC(=O)NC2CCCCC2)C1=O (stereo unspecified) | inactive
32 | COc1cc(C2/C(=C(\O)c3ccc4c(c3)CC(C)O4)C(=O)C(=O)N2c2nnc(C)s2)cc(OC)c1OC (stereo unspecified) | inactive
33 | Cc1ccc(CN2CC(C(=O)NNC(=O)Cn3ccc(C(F)(F)F)n3)CC2=O)cc1 (stereo unspecified) | inactive
34 | CCOc1ccc(/C=C/C(=O)OCC(=O)c2ccccc2OC)cc1OC | 20.6 µM (active)
35 | CCOC(=O)c1cn(Cc2cccc(C)c2)nn1 | inactive
36 | COc1cccc(C(O)c2nc3ccccc3n2C)c1 (stereo unspecified) | inactive
